Source: PubChem BioAssay AID2149 (The Scripps Research Institute Molecular Screening Center, 2009)
In all, about 2,400 compounds went through this assay and about 1,800 (75%) were called active. So high a share suggests a set chosen from earlier hits. These entries were drawn from the full list. A number with no mark means an inactive call.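 How the source made its calls: active means inhibition above the primary screen limit, the mean inhibition of all tested compounds plus 3 SD (cut at about 25% in these data); inactive means the rest.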

System: tRNA 2'-phosphotransferase TPT1 [Candida albicans SC5314]
Test: Candida albicans TPT1 inhibitors, confirmation, biochemical, fluorescence polarization, triplicate (AID 2149)
Settings: recombinant caTPT1, fluorescence polarization, RNase T1 coupled; at 5 µM; hits give high values

Row | SMILES | inhibition
1 | Cc1ccc(S(=O)(=O)N(C)c2nc3ccccc3n3c(C(C)C)nnc23)cc1 | -0.34%
2 | O=C(CN1C(=O)c2ccccc2C1=O)NCc1ccc(C(=O)O)cc1 | 14.3%
3 | O=C1Nc2cc(C(=O)N3CCN(c4ccc(F)cc4)CC3)ccc2NC1CSCc1cccc(F)c1 (stereo not given) | 112% (active)
4 | CSC1=N/C(=C\C=C\c2cccs2)C(=O)S1 | 52.8% (active)
5 | O=C(Cc1nc2ccccc2[nH]c1=O)c1ccc(Cl)cc1 | 57.8% (active)
6 | CC(C)c1ccc(Nc2nnc(SCC(=O)c3nnc(-c4ccccc4)o3)s2)cc1 | 21.4%
7 | Cc1ccc(Nc2ccccc2N)cc1 | 25.8% (active)
8 | Cc1nc2ccccc2nc(=O)c1NNc1ccc([N+](=O)[O-])cc1 | 35.8% (active)
9 | CCN(CC)c1ccc2cc(C(N)=O)/c(=N\NC(=O)c3ccncc3)oc2c1 | 139% (active)
10 | CC(=O)c1cc(NC(=O)c2ccccc2)c(=O)oc1/C=C/N(C)C | 118% (active)
11 | COc1cc(/C=C2/SC(=S)N(Cc3ccccc3)C2=O)cc(OC)c1O | 98.5% (active)
12 | Fc1ccc2nc(Nc3nc4c(s3)CCCC4)sc2c1 | 28.4% (active)
13 | N#C/C(=C(/O)COC(=O)COc1ccc(Cl)cc1)c1nc2ccccc2[nH]1 | 40.6% (active)
14 | Cc1c(CC(=O)N2CCN(C(=O)C3COc4ccccc4O3)CC2)c(=O)oc2c(O)c(O)ccc12 (stereo not given) | 7.54%
15 | CCOC(=O)/C(C#N)=C/c1ccc(N2CCCCC2)cc1 | 126% (active)
16 | CCOC(=O)c1c(NC(=S)Nc2ccccc2)sc2c1CCN(C)C2 | 42.8% (active)
17 | CCOc1cc(/C=C(\C#N)c2nc(-c3cccs3)c(NC(C)=O)s2)ccc1O | 90.5% (active)
18 | Cc1ccc(C)c2[nH]c(=O)c(CCNC(=O)CC(C)C)cc12 | 3.97%
19 | Cc1cccc2cc3c(N)c(C(=O)N4CCCc5ccccc54)sc3nc12 | 51.9% (active)
20 | CN(C)c1ccc(/C=C2\NC(=S)N(Cc3ccccc3)C2=O)cc1 | 160% (active)
21 | Cn1ccc(=NC=C(C#N)C#N)c2ccccc21 | 25.4% (active)
22 | CCN1/C(=C/c2ccc3ccc(C)cc3[n+]2CC)Sc2ccccc21 | 44.2% (active)
23 | N#CC1=C(N)Oc2c(sc3ccccc23)C1c1ccco1 (stereo not given) | 78.6% (active)
24 | COC(=O)c1[nH]c2cccc(C)c2c1NC(=O)CN1CCCc2ccccc21 | 19%
25 | CC(C)(C)c1ccc(/C=C2\Oc3c(ccc(O)c3CN3CCN(CCO)CC3)C2=O)cc1 | 37.2% (active)

Row | SMILES | inhibition
26 | O=S(=O)(O)Oc1c[nH]c2ccccc12 | 35.9% (active)
27 | CCCCCCc1cc2cc(-c3nnc(-c4ccccc4)o3)c(=O)oc2cc1O | 117% (active)
28 | O=C(/C=C/c1ccc(N2CCOCC2)cc1)c1ccccc1 | 84.6% (active)
29 | CCOC(=O)C1=C(C)Nc2sc(C(=O)c3ccc(Br)cc3)c(N)c2C1c1ccc(C(=O)OC)cc1 (stereo not given) | 29.3% (active)
30 | Cc1cccc(NC(=O)c2ccc(COc3ccccc3[N+](=O)[O-])o2)n1 | 7.02%
31 | Cc1sc2nc(COC(=O)C(NC(=O)c3ccc(Cl)cc3Cl)C(C)C)[nH]c(=O)c2c1C (stereo not given) | 55.1% (active)
32 | N#C/C(=C\c1ccc(N2CCOCC2)o1)C(=O)N1CCOCC1 | 170% (active)
33 | Cc1cc(O)c(C(=O)/C=C/c2c(F)c(F)c(F)c(F)c2F)c(=O)o1 | 63.4% (active)
34 | CC1CCN(C(=O)c2ccc3c(c2)NC(=O)CN3)CC1 | 39.9% (active)
35 | CCOc1ccc(-n2c(O)c(/C=N/c3ccnn3Cc3ccncc3)c3ccccc3c2=O)cc1 | 80.4% (active)
36 | COc1cc(/C=C(\C#N)c2nc3ccccc3[nH]2)ccc1O | 112% (active)
37 | CCN(CC)C(=O)CSC(Nc1cccc(F)c1)=C(C#N)C#N | 46.5% (active)
38 | COc1ccccc1/C=N/Nc1nc(C)c(C(C)=O)s1 | 33.1% (active)
39 | Cc1ccc(N=C2NC(=O)/C(=C/C=C/c3ccco3)S2)cc1C | 23.8%
40 | O=C1NC(=O)C2C1C(c1ccc([N+](=O)[O-])cc1)=NN2Cc1ccccc1 (stereo not given) | 33.2% (active)
41 | CCC(c1nnnn1Cc1ccco1)N(Cc1cc2cc(OC)ccc2[nH]c1=O)C1CCCCC1 (stereo not given) | 13.7%
42 | Cc1ccc(-n2c(C)cc(/C=N/Nc3ccc([N+](=O)[O-])cn3)c2C)c(C)c1 | 60.9% (active)
43 | Cc1cccc(COc2ccccc2/C=N/Nc2ccc([N+](=O)[O-])cc2)c1 | 90.6% (active)
44 | COc1cc(/C=C2/C(=O)NN(c3cccc(Cl)c3)C2=O)cc(Br)c1O | 153% (active)
45 | O=[N+]([O-])c1ccc(N/N=C/c2ccccc2)cc1 | 41.6% (active)
46 | CN(C)CCCn1c(N)c(C#N)c2nc(C#N)c(C#N)nc21 | 45.1% (active)
47 | CCOc1nnc(C)c2c(C)n(-c3cccc(Cl)c3)nc12 | 76.5% (active)
48 | Nc1c(C(=O)c2cccs2)sc2nsc(SCCN3CCCCC3)c12 | 67.7% (active)
49 | COc1ccc(N=C(C)c2sc3ccccc3c2O)cc1 | 70.2% (active)
50 | CCN(CC)c1ccc(/C=N/Nc2nc(C)cc(C)n2)c(O)c1 | 34% (active)

Row | SMILES | inhibition
51 | Cc1ccc(CSCC2Nc3ccc(C(=O)N4CCN(c5ccc(F)cc5)CC4)cc3NC2=O)cc1 (stereo not given) | 16.1%
52 | C[n+]1ccc(/C=C/c2c[nH]c3ccccc23)cc1 | 56.5% (active)
53 | Cn1c2ccccc2c2cc(/C=C(\NC(=O)c3ccccc3)C(=O)NCC(=O)O)ccc21 | 80.3% (active)
54 | O=C(Nc1ccc(S(=O)(=O)Nc2nccs2)cc1)c1cc(-c2ccncc2)nc2ccccc12 | 49.1% (active)
55 | Cn1cccc1/C=C1\SC(=S)N(NC(=O)c2ccc(Cl)cc2)C1=O | 101% (active)
56 | COc1ccc(C2=NN(C(=O)c3ccccc3C(=O)O)C(c3ccccc3O)C2)cc1 (stereo not given) | 26.3% (active)
57 | Cc1ccc(CC2S/C(=C(/C#N)C(=O)N3CCOCC3)N(c3ccccc3)C2=O)cc1 (stereo not given) | 9.14%
58 | COc1cc(N2CCCC2)c(OC)cc1/C=C(/C#N)c1cccc(Br)c1 | 68.1% (active)
59 | CN1C(=O)/C(=C\c2ccc(-c3ccccc3)o2)SC1=S | 79.6% (active)
60 | Cc1cc(C)c(/C=C2\C(=O)Nc3ccccc32)[nH]1 | 113% (active)
61 | Nc1nonc1-n1nnc(C(=O)N/N=C/c2cc(Br)ccc2O)c1CSC1=NCCS1 | 37.7% (active)
62 | CCn1c(/C=C/c2ccc([N+](=O)[O-])o2)nc2ccccc2c1=O | 36.7% (active)
63 | Cc1ccc2[nH]c(=O)c(CN3CCCCC3)c(-c3ccccc3)c2c1 | 2.06%
64 | CCOC(=O)/C(C#N)=C/c1ccc(N2CCN(Cc3ccccc3)CC2)cc1 | 81.9% (active)
65 | CCOc1ccc2nc(/N=C/c3nc(-c4ccccc4)oc3O)sc2c1 | 58.6% (active)
66 | NNC(=O)c1oc2nc(-c3ccccc3)cc(-c3ccco3)c2c1N | 31.5% (active)
67 | Oc1ccc(/C=N/Nc2nc(-c3ccccc3F)nc3ccccc23)c(O)c1 | 29.1% (active)
68 | CS(=O)(=O)c1ccc2c(c1)SC1=NC(=O)/C(=C/c3ccco3)C(=N)N12 | 44.3% (active)
69 | CN(c1ccccc1)c1ccc(/C=c2\s/c(=C(/C#N)C(=O)C(C)(C)C)n(Cc3ccco3)c2=O)cc1 | 127% (active)
70 | Cc1ccc(Nc2nc(Cl)c(C=O)s2)cc1 | 67.3% (active)
71 | CC[n+]1cc(C)ccc1/C=C/c1ccc(N(C)C)cc1 | 42.1% (active)
72 | Cc1c(-c2ccccc2)cn2c1-c1ccc(C)n1CC2 | 32.8% (active)
73 | N#C/C(=C/c1ccc(N2CCOCC2)o1)C(=O)N1CCOCC1 | 184% (active)
74 | COc1cc(/C=C(\C#N)c2nc3c(s2)CC(C)CC3)ccc1O (stereo not given) | 130% (active)
75 | Cc1c(C(=O)OC(C)C)sc(NC(=O)c2cccnc2)c1C#N | 26% (active)

Row | SMILES | inhibition
76 | CCOc1ccc(/C=C2\SC(=S)N(NC(=O)c3ccncc3)C2=O)cc1OC | 51.7% (active)
77 | Cc1cc(/C=C2/SC(=O)N(CC(=O)N3CCCC3)C2=O)ccc1N1CCOCC1 | 63.5% (active)
78 | CC(=O)n1c(C=Nc2ccccc2)c(O)c2ccccc21 | 73.1% (active)
79 | Cc1cc(/C=N/Nc2ccc([N+](=O)[O-])cn2)c(C)n1-c1cccc(C(=O)O)c1 | 54.5% (active)
80 | CN1/C(=c2/s/c(=C3/C(=O)N(c4ccccc4)NC3=Nc3ccccc3)n(C)c2=O)C(C)(C)c2ccccc21 | 81% (active)
81 | CCOC(=O)c1c(CC(C)C)csc1/N=C/C1=C(O)CCCC1=O | 11.9%
82 | COc1ccc(Cc2nc(-c3ccccn3)no2)cc1OC | 8.13%
83 | O=C(O)C(c1ccccc1)N1C(=O)/C(=C\c2ccc(-c3cccc(Cl)c3)o2)SC1=S (stereo not given) | 151% (active)
84 | COc1cc2c(cc1O)[C@H](Cc1ccc(Oc3cc(C[C@@H]4NCCc5cc(OC)c(O)cc54)ccc3O)cc1)NCC2 | 33.8% (active)
85 | CN1C(=O)/C(=C/C=C2\SCCN2C)OC1=S | 172% (active)
86 | Cc1cccn2c(=O)c(/C=C3\SC(=S)N(CC(C)C)C3=O)c(NCCCOC(C)C)nc12 | 119% (active)
87 | CN=c1scc(-c2cc(OC)ccc2OC)n1/N=C/c1c(C)[nH]c2ccccc12 | 22.2%
88 | Cc1ccc(-c2nn(-c3ccccc3)cc2/C=C2\SC(=S)N(CCCCCC(=O)O)C2=O)o1 | 68.6% (active)
89 | NC(=O)c1c(Nc2nc3c(F)cccc3s2)sc2c1CCCC2 | 92.7% (active)
90 | O=C(NNc1c2ccccc2nc2ccccc12)c1cc2ccccc2cc1O | 38.5% (active)
91 | CCCOc1ccc(Cn2c(O)cc(=O)[nH]c2=O)cc1 | 22.1%
92 | C=CCC1=C/C(=C\c2c(N)n3nc(CC(=O)N4CCOCC4)sc3nc2=O)C=C(OC)C1=O | 104% (active)
93 | O=C(N/N=C/c1sc(N2CCCCC2)nc1-c1cccs1)c1cccnc1 | 44.1% (active)
94 | Cc1ccc2cc(/C=N/Nc3ccc(C(=O)O)cc3)c(Cl)nc2c1 | 35.9% (active)
95 | N#C/C(=C/c1ccc(N2CCCCC2)o1)C(=O)NCCc1c[nH]c2ccccc12 | 191% (active)
96 | CCC(=C/c1sc2ccc3ccccc3c2[n+]1C)/C=C1\Sc2ccc3ccccc3c2N1C | 84.5% (active)
97 | CN1/C(=C\C=C2\N=C(c3ccc(F)cc3)OC2=O)C(C)(C)c2ccccc21 | 151% (active)
98 | CC1=CC2=NC(=O)/C(=C/c3coc4ccccc4c3=O)C(=N)N2O1 | 34% (active)
99 | O=C(C[n+]1cc(Br)cc2ccccc21)c1ccc(F)cc1 | 37.5% (active)
100 | CCN1/C(=C\c2ccc3ccccc3[n+]2CC)Sc2cc(C)ccc21 | 78.3% (active)
